In the library only some 11% were active in any assay of this set; here they are far more common.
HCV inhibitor = blocks hepatitis C virus | Huh7.5.1 HCVcc-Cre infection, luciferase reporter, 44 h | Potency, µM (top dose mostly 41.8 µM), most hits filed as inhibitors | 340,000 tested, 3.4% active
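Reporter virus HCVcc-Cre (~0.5 moi) infects cells exposed to compound; seeding density 1,000 cells/well with 4 h settling beforehand. Luminescence, 15 sec read, taken 44 h post-infection following a 15 min RT substrate incubation.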
Pf growth 96h = inhibits malaria parasite growth, 96 h. Potency, µM (series often up to 28.7 µM), hits mostly inhibitors. P. falciparum luciferase reporter growth, 96 h. 320,000 tested, 6.9% active. AID 504834
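96 h incubation, 37 C, 5% CO2, of luciferase-reporter P. falciparum-infected RBCs (2% hematocrit, 0.05% parasitemia final) with test compounds; endpoint luminescence.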
Pf growth 48h = inhibits P. falciparum growth in the first generation, 48 h | P. falciparum luciferase growth in erythrocytes, 48 h | Potency, µM (top dose mostly 28.7 µM), actives largely listed as inhibitors | 310,000 tested, 5.9% active
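Here the parasites carry a stable luciferase gene and grow inside erythrocytes in Albumax-based RPMI medium with compound for one erythrocytic cycle. Activity is scored as loss of luminescent signal.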
AMA1-RON2 inh = AMA1-RON2 (P. falciparum) interaction inhibition | AlphaScreen AMA1-biotinylated RON2 peptide binding | Potency, µM (top dose mostly 58.2 µM), most hits filed as inhibitors | 360,000 tested, 0.2% active | AID 720542; note: nearly all actives have a fitted effect of over 45% in size
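AMA1 (3D7) with his tag at 25 nM final met compounds first, then biotinylated RON2 peptide at 25 nM; detection used donor plus acceptor beads, 10 µg/mL apiece, read by AlphaScreen after 30 min at room temperature.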
Hits are given with their value; i = inactive; ? = inconclusive; nt = no result shown; [ ] = dose if it differs, or a comment. Calls come from the whole dose curve; as a rule, active = well fitted curve in the direction sought with a large enough effect; inconclusive = small, poorly fitted or top-dose-only effect, or another doubt; inactive = no such curve, though single readings can be large; an effect the other way counts as inactive or inconclusive.

SMILES | HCV inhibitor | Pf growth 96h | Pf growth 48h | AMA1-RON2 inh
CC1Cc2ccccc2N1CC(=O)NCc1ccccc1Cl (stereo not given) | ? | i | i | i[11.6 µM]
COc1ccc(/C=N/Nc2cc(C)nc(-n3nc(C)cc3C)n2)c(OC)c1 | ? | 0.33µM | 1.5µM | i
Cc1cc(N2CCC(C(=O)N3CCN(c4cccc(C)c4C)CC3)CC2)n2ncnc2n1 | ? | nt | 2.33µM | i
Cc1cccc(N(CC(=O)NCCC2=CCCCC2)S(C)(=O)=O)c1C | i | nt | i | i
O=C1CCCc2c1cc(C(=O)NCCCN1CCOCC1)c(=O)n2-c1ccc(Cl)cc1 | i | i | i | i
NC(=O)C1CCN(C(=O)c2ccc(NS(=O)(=O)/C=C/c3ccccc3)cc2)CC1 | nt | nt | nt | i
COc1ccc(OC)c(C2CC(=O)N3CN(c4ccccc4)CSC3=C2C#N)c1 (stereo not given) | i | ? | nt | i
CCOC(=O)CCc1c(C)nc(-n2[nH]c(C)c(CCO)c2=O)[nH]c1=O | i | ? | ? | i
Cc1sc2ncnc(N3CCN(Cc4ccccc4)CC3)c2c1-c1ccccc1 | ? | 10µM | 12µM | i
CCOc1ccccc1N1C(=O)c2ccc(S(=O)(=O)c3ccc(C(=O)O)cc3)cc2C1=O | i | 0.17µM | i | i
COc1ccccc1NS(=O)(=O)c1cc(C(=O)NCCN2CCOCC2)ccc1Cl | i | 10µM | i | i
CC1CCCN(CC(=O)Nc2ccc(S(=O)(=O)N3CCCC3)cc2)C1 (stereo not given) | i | i | i | i
CCN(C(=O)CN1CCOCC1)C1(C)C(=O)c2ccccc2C1=O | i | i | i | i
CCOC(=O)c1sc(NCc2ccco2)c(-c2nc3ccccc3s2)c1N | 10µM | ? | nt | i
Cc1ccccc1C(=O)N1CCN(S(=O)(=O)c2ccccc2)CC1 | i | 13µM | i | i
COC(=O)c1ccc(Oc2nc(NC(C)(C)C)nc(N3CCOCC3)n2)cc1 | nt | i | i | nt
Cc1ccc(S(=O)(=O)N2CCN=C2SC(C)c2ccccc2)cc1 (stereo not given) | ? | ? | i | i
CC(=O)c1ccc(-c2cccc(-c3nc4ccccn4c3NC3CCCCC3)c2)cc1 | 10µM | ? | 11.7µM | i
COc1cc2sc3cc(NCc4ccc(C)o4)ccc3c(=O)c2cc1OC | 3.5µM | nt | nt | i
COc1cccc(-c2nc(-c3ccc(NC(=O)c4cccs4)cc3)no2)c1 | ? | 4.1µM | i | i
O=C(Nc1ccc([N+](=O)[O-])cc1)N1CCc2ccccc2C1 | 10µM | i | ? | i
CCCCNC(=O)CCC(=O)Nc1ncc(-c2ccc(C)cc2)n1C | i | nt | i | i
CC(C)Cn1nc(NC(=O)c2cccs2)c2cc3ccccc3nc21 | 8.91µM | ? | ? | i
Cc1cc(Nc2ccc(F)cc2)n2nc(C)nc2n1 | i | ? | nt | i
CCCn1c(N)c(C(=O)CSc2nc(C)cs2)c(=O)n(C)c1=O | ? | 9.28µM | i | i
SMILES | HCV inhibitor | Pf growth 96h | Pf growth 48h | AMA1-RON2 inh
O=C(NCc1ccccc1CN1CCCC1)c1cc2cc(Cl)ccc2o1 | 10µM | ? | 13µM | i
CCCCCc1cc(=O)oc2c(C(CCN(CC)CC)c3ccc(N(C)C)cc3)c(OC)cc(OC)c12 (stereo not given) | ? | ? | ? | 25.1µM
COc1cccc(C(O)c2nc(/C=C/c3ccc(C(F)(F)F)cc3)cs2)c1 (stereo not given) | nt | nt | nt | i
C/C(=C\COc1ccc2ccc(=O)oc2c1)CC[C@@H](O)C(C)(C)O | i | i | i | i
Cc1cc(=O)oc2cc(OCC(=O)c3ccccc3)ccc12 | i | 6.57µM | i | i
O=C(O)CCC(=O)N1CCc2cc(S(=O)(=O)Nc3ccc4c(c3)OCCO4)ccc21 | i | 13µM | nt | i
COc1ccc(-n2c(C)cc(C(=O)COC(=O)Cn3cnc4ccccc43)c2C)cc1 | i | i | 13µM | i
CCc1noc(C)c1C(=O)Nc1nc(-c2cc(C)ccc2C)c(C)s1 | i | 10µM | ? | i
O=C(Nc1ccccc1O)c1ccc(NC(=O)C2CC2)cc1 | i | i | 2.1µM | i
c1ccc(Oc2c3ccccc3nc3ccccc23)cc1 | i | ? | 7.4µM | i
